Source: PubChem BioAssay (NCI)
About 83,000 compounds went through this panel and 20% of them were active in at least one assay; those are over-represented in the sample as a whole.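 How to read the values: 0–100, growth inhibition (40 = 60% inhibited); 0, no net growth; -100 to 0, cell death (-40 = 40% of starting cells died; -100 = all dead).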 Active and inactive are the calls of the source. The calls were made as follows: active = growth percent below 10; inactive = the rest.

Tests used:
Assay in all cases: NCI-60 one-dose screen, 48 h (100 = growth as untreated, 0 = no growth, -100 = all killed)
Conditions in all cases: 10 µM unless noted
[1] = test system: NCI-H23 lung
[2] = test system: NCI-H226 lung
[3] = test system: NCI-H322M lung
[4] = test system: HOP-62 NSCLC
[5] = test system: NCI-H460 lung
[6] = test system: HOP-92 NSCLC
[7] = test system: NCI-H522 lung
[8] = test system: A549/ATCC NSCLC
[9] = test system: 786-0 renal
[10] = test system: COLO 205 colon

Measured: growth

COc1cc2ncnc(Nc3ccc(S(=O)(=O)Nc4cc(C)on4)cc3)c2cc1OCCCN1CCN(c2ccc(F)cc2)CC1
inactive: [1] 105% | [2] 98.1% | [3] 99.6% | [4] 92.2% | [5] 102% | [6] 125% | [7] 91% | [8] 101% | [9] 110% | [10] 105%

Nc1nc2ccc(-c3nc4ccc5[nH]ncc5c4c4c3CCCC4)cc2s1
inactive: [1] 100% | [2] 112% | [3] 101% | [4] 101% | [5] 107% | [6] 106% | [7] 86.8% | [8] 91.8% | [9] 108% | [10] 106%

O=S(=O)(NCCCNc1nccc(-c2c(-c3ccc(F)c(O)c3)nc3occn23)n1)c1ccc(Cl)cc1
inactive: [1] 70.7% | [2] 103% | [3] 85.3% | [4] 88.3% | [5] 62.3% | [6] 68.8% | [7] 63.1% | [8] 72.4% | [9] 106% | [10] 42.9%

COc1cc2c(c(OC)c1OC)CCC(c1cccc(C(=O)Nc3cccc(Cl)c3)c1)O2 (stereo not given)
active: [6] 8.45%
inactive: [1] 85.8% | [2] 65.6% | [3] 51.7% | [4] 79.6% | [5] 85% | [7] 51.7% | [8] 61.6% | [9] 79.8% | [10] 76.7%

COc1cc2c(c(OC)c1OC)CCC(c1cccc(C(=O)Nc3ccc(C#N)cc3)c1)O2 (stereo not given)
inactive: [1] 40.6% | [2] 33% | [3] 77.4% | [4] 72.1% | [5] 56.5% | [6] 52.3% | [7] 38.4% | [8] 50.9% | [9] 80.6% | [10] 84.8%

Ic1ccc(OCCCCn2ccnc2)cc1
inactive: [1] 66.6% | [2] 80.5% | [3] 85.3% | [4] 72.3% | [5] 92.5% | [6] 34.7% | [7] 67.4% | [8] 78.1% | [9] 83.7% | [10] 29.3%

c1ccc([P+](c2ccccc2)(c2ccccc2)c2ccc3c4ccc([P+](c5ccccc5)(c5ccccc5)c5ccccc5)c5cccc(c6cccc2c63)c54)cc1
active: [1] 8.37% | [5] 4.26% | [6] 9.54% | [7] 6.86% | [10] 1.4%
inactive: [2] 15.7% | [3] 17.8% | [4] 14.1% | [8] 11% | [9] 40.7%

CCOc1nc(-c2ccccc2)cc2c(O)c(C(=O)N/N=C/c3ccccc3)[nH]c(=O)c12
inactive: [1] 111% | [2] 106% | [3] 128% | [4] 115% | [5] 114% | [6] 107% | [7] 74.4% | [8] 114% | [9] 112% | [10] 111%

CCOC(=O)n1ccn(C)c1=S
inactive: [1] 107% | [2] 109% | [3] 89.1% | [4] 60.5% | [5] 113% | [6] 104% | [7] 84.6% | [8] 101% | [9] 90.6% | [10] 31.9%

O=C(CSc1nc2ccc([N+](=O)[O-])cc2[nH]1)Nc1ccc([N+](=O)[O-])cc1
active: [1] 0.139% | [2] 6.55% | [6] -26.8% | [7] -3.09%
inactive: [3] 43.9% | [4] 36.2% | [5] 15.4% | [8] 24.4% | [9] 24.1% | [10] 21.4%

CCCCNC(=O)CC1=C(C)/C(=C/c2[nH]c(-c3ccc[nH]3)cc2OC)N=C1C
active: [5] 7.8% | [6] -19.8%
inactive: [1] 48.6% | [2] 36.7% | [3] 50% | [4] 50.5% | [7] 17% | [8] 12.4% | [9] 16.1% | [10] 17.2%

Cc1ccc(Nc2cc(N)nc(N)n2)cc1Cl
inactive: [1] 87.6% | [2] 93.3% | [3] 99.8% | [4] 87.3% | [5] 103% | [6] 83.9% | [7] 87% | [8] 83.1% | [9] 87.9% | [10] 107%

COC(=O)[C@@H](CCCCNC(=O)[C@]12CCC(C)(C)C[C@@H]1C1=CC[C@@H]3[C@@]4(C)C/C(=C/c5ccco5)C(=O)C(C)(C)[C@@H]4CC[C@@]3(C)[C@]1(C)CC2)NC(=O)[C@]12CCC(C)(C)C[C@@H]1C1=CC[C@@H]3[C@@]4(C)C/C(=C/c5ccco5)C(=O)C(C)(C)[C@@H]4CC[C@@]3(C)[C@]1(C)CC2
inactive: [1] 106% | [2] 103% | [3] 93.9% | [4] 104% | [5] 107% | [6] 114% | [7] 94.1% | [8] 100% | [9] 104% | [10] 120%

COc1ccc(/C=C(\C#N)n2nnc3ccc(Cl)cc32)cc1
inactive: [1] 71% | [2] 105% | [3] 80.8% | [4] 111% | [5] 83.9% | [6] 74.2% | [7] 17.8% | [8] 58.9% | [9] 39.8% | [10] 83.1%

CC1CCc2c(C(=O)Nc3ncc(Cc4cccc([N+](=O)[O-])c4)s3)csc2C1 (stereo not given)
inactive: [1] 36.6% | [2] 54.1% | [3] 33.1% | [4] 26.8% | [5] 11.2% | [6] 58.9% | [8] 34.4% | [9] 30.1% | [10] 10.8%
active: [7] 2.96%

CN1CCc2nc3sc(C(N)=O)c(N)c3c(-c3cccs3)c2C1
inactive: [1] 36.2% | [2] 16.3% | [3] 40.7% | [4] 23.3% | [5] 30.4% | [7] 38.9% | [8] 24.1%
active: [6] -7.38% | [9] 9.22% | [10] 7.02%

CCOC(=O)C#Cc1c(C(=O)OCC)nnn1Cc1ccc([N+](=O)[O-])cc1
inactive: [1] 86.2% | [2] 70.4% | [3] 100% | [4] 113% | [5] 98.7% | [6] 40.6% | [8] 96.1% | [9] 65.6%
active: [7] -33.4% | [10] -22.2%

COc1ccc(/C=C(\C#N)n2nnc3cc(F)c(F)cc32)cc1
inactive: [1] 74.7% | [2] 101% | [3] 72.6% | [4] 49.6% | [5] 87.8% | [6] 72.3% | [7] 12.7% | [8] 51.7% | [9] 60.8% | [10] 38.2%

CC1CCN(CCOc2ccc(CNc3ccc4nc(CCC5CCCCC5)[nH]c4c3)cc2)CC1
inactive: [1] 71.7% | [2] 30.9% | [3] 58.5% | [4] 61.5% | [5] 27.1% | [6] 16% | [7] 44.8% | [8] 55.3%
active: [9] -55.6% | [10] -84.7%

O=C1/C(=C/c2ccccc2O)CC/C1=C\c1ccccc1O
inactive: [1] 59.8% | [2] 82.9% | [3] 96.4% | [4] 94% | [5] 68.9% | [6] 20% | [7] 56% | [8] 93.8% | [9] 54.3% | [10] 107%

CN(c1cc2ncc(=O)[nH]c2cc1NC(N)=NCc1ccc(Cl)cc1)C1CCCCC1
inactive: [1] 88.1% | [2] 72.8% | [3] 84.5% | [4] 80.8% | [5] 40.3% | [6] 28% | [7] 30.5% | [8] 89.3% | [9] 68.5%
active: [10] -63.6%

O=C(O)c1cn(C2CC2)c2cc(N3CCN(Cc4ccc5ccccc5c4O)CC3)c(F)cc2c1=O
inactive: [1] 26.4% | [3] 23.4% | [7] 24.8% | [9] 38.3% | [10] 33.4%
active: [2] 9.01% | [4] -31% | [5] 6.73% | [6] -6.42% | [8] -23.4%

Nc1ncc(-c2ccc3ncnc(Nc4cccc(Cl)c4)c3c2)cn1
inactive: [1] 58.9% | [2] 51.3% | [4] 37.8% | [5] 54.8% | [6] 11.8% | [8] 35.1% | [9] 40.8% | [10] 51.2%
active: [3] 4.75% | [7] 3.25%

Cc1[nH]c(C(=O)Nc2ccc(C(=O)N3CCN(c4cc5c(cc4F)c(=O)c(C(=O)O)cn5C4CC4)CC3)cc2OC(C)C)c(Cl)c1Cl
active: [5] 8.48%
inactive: [1] 78.4% | [2] 96.5% | [3] 90.3% | [4] 97.8% | [6] 46.5% | [7] 82.1% | [8] 38.4% | [9] 79.8% | [10] 114%

C=CC[Se]C(=O)Cc1c(C)n(C(=O)c2ccc(Cl)cc2)c2ccc(OC)cc12
active: [1] -18.2% | [2] -20.5% | [3] -29.5% | [4] -16.6% | [5] -6.72% | [6] -21.6% | [7] 8.54% | [8] -5.21% | [9] -50.5% | [10] -32.1%

N#Cc1c(-c2ccc(Cl)cc2)nc(NN2C(=O)c3ccccc3C2=O)nc1N1CCOCC1
inactive: [1] 97.2% | [2] 99.9% | [3] 111% | [4] 97.9% | [5] 106% | [6] 99.8% | [7] 97.5% | [8] 107% | [9] 99.8% | [10] 110%

Cc1nc2sc(C(=O)Nc3cccc(Br)c3)c(N)c2cc1C(O)c1ccccc1 (stereo not given)
inactive: [1] 25.1% | [2] 61.7% | [3] 61% | [4] 47.5% | [6] 76.3% | [8] 20.4% | [9] 36.2% | [10] 16.6%
active: [5] 4.9% | [7] 9.66%
